About 83,000 compounds went through this panel and 20% of them were active in at least one assay; those are over-represented in the sample as a whole.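 Treatment: one concentration, 48 hours, 96-well format. Scoring: percent growth, with anything below 10 considered active.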 The source made the active and inactive calls.
Tests used:
Assay in all cases: NCI-60 one-dose screen, 48 h (100 = growth as untreated, 0 = no growth, -100 = all killed)
Conditions in all cases: 10 µM unless noted
NCI-H23 lung = tested on: NCI-H23 lung
NCI-H322M lung = tested on: NCI-H322M lung
HOP-62 NSCLC = tested on: HOP-62 NSCLC
NCI-H460 lung = tested on: NCI-H460 lung
HOP-92 NSCLC = tested on: HOP-92 NSCLC
NCI-H522 lung = tested on: NCI-H522 lung
A549/ATCC NSCLC = tested on: A549/ATCC NSCLC
786-0 renal = tested on: 786-0 renal
COLO 205 colon = tested on: COLO 205 colon
DU-145 prostate = tested on: DU-145 prostate
K-562 leukemia = tested on: K-562 leukemia
MALME-3M melanoma = tested on: MALME-3M melanoma
MDA-MB-231 breast = tested on: MDA-MB-231 breast
RXF 393 renal = tested on: RXF 393 renal
SF-268 CNS = tested on: SF-268 CNS
SF-295 CNS = tested on: SF-295 CNS
SF-539 CNS = tested on: SF-539 CNS
UACC-257 melanoma = tested on: UACC-257 melanoma
M14 melanoma = tested on: M14 melanoma
HCT-15 colon = tested on: HCT-15 colon

Measured: growth

COc1ccc(C(=O)C2CC2c2ccc(Cl)cc2)cc1 (stereo not given)
inactive: NCI-H23 lung 95.1% | NCI-H322M lung 82.7% | HOP-62 NSCLC 115% | NCI-H460 lung 94.2% | HOP-92 NSCLC 92.7% | NCI-H522 lung 68.2% | A549/ATCC NSCLC 82.8% | 786-0 renal 89% | COLO 205 colon 106% | DU-145 prostate 97.5% | K-562 leukemia 76.1% | MALME-3M melanoma 94.8% | MDA-MB-231 breast 86.4% | RXF 393 renal 95.5% | SF-268 CNS 78.8% | SF-295 CNS 141% | SF-539 CNS 98.6% | UACC-257 melanoma 94.2% | M14 melanoma 92% | HCT-15 colon 97.9%

CC[C@@H](C)[C@H](NC(=O)Cn1cc(CNC(=O)[C@@H](NC(=O)OCc2ccccc2)C(C)C)nn1)C(=O)O
inactive: NCI-H23 lung 101% | NCI-H322M lung 108% | HOP-62 NSCLC 114% | NCI-H460 lung 110% | HOP-92 NSCLC 102% | NCI-H522 lung 101% | A549/ATCC NSCLC 101% | 786-0 renal 106% | COLO 205 colon 124% | DU-145 prostate 114% | K-562 leukemia 104% | MALME-3M melanoma 105% | MDA-MB-231 breast 99.4% | RXF 393 renal 104% | SF-268 CNS 114% | SF-295 CNS 94.1% | SF-539 CNS 105% | UACC-257 melanoma 101% | M14 melanoma 107% | HCT-15 colon 111%

Cc1ccc(S(=O)(=O)c2c(COC(=O)c3cccc(C)c3)c(-c3ccccc3)nn2C)cc1
inactive: NCI-H23 lung 94.5% | HOP-62 NSCLC 18.1% | NCI-H460 lung 102% | HOP-92 NSCLC 71.4% | 786-0 renal 106% | DU-145 prostate 116% | MDA-MB-231 breast 14.3% | RXF 393 renal 93.4% | SF-268 CNS 68.3% | SF-295 CNS 54.7% | SF-539 CNS 21.4% | UACC-257 melanoma 83.5% | M14 melanoma 89.9% | HCT-15 colon 62.2%
active: NCI-H322M lung -4.7% | NCI-H522 lung -33.1% | A549/ATCC NSCLC -32.7% | COLO 205 colon -95.9% | K-562 leukemia -23% | MALME-3M melanoma -47.5%

Cc1c(-c2csc(-n3nc(C(F)(F)F)cc3C(F)(F)F)n2)no[n+]1[O-]
inactive: NCI-H23 lung 98.4% | NCI-H322M lung 98.8% | HOP-62 NSCLC 100% | NCI-H460 lung 98.9% | HOP-92 NSCLC 96.3% | NCI-H522 lung 87.4% | A549/ATCC NSCLC 95.3% | 786-0 renal 97.5% | COLO 205 colon 112% | DU-145 prostate 105% | K-562 leukemia 93.1% | MALME-3M melanoma 96.8% | MDA-MB-231 breast 96.5% | RXF 393 renal 101% | SF-268 CNS 96.1% | SF-295 CNS 93.9% | SF-539 CNS 99.1% | UACC-257 melanoma 98.5% | M14 melanoma 90.2% | HCT-15 colon 95.4%

CCN1C(=O)N(CC)C2C1NN=c1s/c(=C3\C(=O)N(CC(C)(C)C)c4ccccc43)c(=O)n12 (stereo not given)
inactive: NCI-H23 lung 45% | NCI-H322M lung 60.5% | HOP-62 NSCLC 47% | HOP-92 NSCLC 78.6% | A549/ATCC NSCLC 30.1% | 786-0 renal 39.9% | MALME-3M melanoma 71.3% | MDA-MB-231 breast 26% | RXF 393 renal 12.3% | SF-268 CNS 40% | SF-295 CNS 15.9% | UACC-257 melanoma 71.4% | M14 melanoma 18.3% | HCT-15 colon 14.2%
active: NCI-H460 lung 4.52% | NCI-H522 lung -4.26% | COLO 205 colon -38.1% | DU-145 prostate 6.12% | K-562 leukemia 4.89% | SF-539 CNS -17.9%

O=C(Nc1ccc(Br)cc1F)c1cc(I)ccc1O
inactive: COLO 205 colon 104% | DU-145 prostate 17.2% | K-562 leukemia 10.3% | MDA-MB-231 breast 32.3% | SF-268 CNS 12.7% | M14 melanoma 16.8% | HCT-15 colon 11.9%
active: NCI-H23 lung 4.95% | NCI-H322M lung 2.64% | HOP-62 NSCLC 0.452% | NCI-H460 lung 6.01% | HOP-92 NSCLC -27.7% | NCI-H522 lung -30% | A549/ATCC NSCLC 4.34% | 786-0 renal 2.92% | MALME-3M melanoma -20.4% | RXF 393 renal 1.53% | SF-295 CNS 0.923% | SF-539 CNS 9.06% | UACC-257 melanoma -12.9%

O=C(Nc1ccc(F)cc1F)c1cc(I)ccc1O
inactive: 786-0 renal 12.3% | COLO 205 colon 77.8% | DU-145 prostate 19.1% | MDA-MB-231 breast 35.2% | SF-268 CNS 16.1% | SF-539 CNS 13.3% | M14 melanoma 16.7% | HCT-15 colon 15.9%
active: NCI-H23 lung 8.86% | NCI-H322M lung 8.13% | HOP-62 NSCLC 2.05% | NCI-H460 lung 6.03% | HOP-92 NSCLC -20% | NCI-H522 lung -12.4% | A549/ATCC NSCLC 6.86% | K-562 leukemia 9.06% | MALME-3M melanoma -17.6% | RXF 393 renal -1.12% | SF-295 CNS 1.39% | UACC-257 melanoma -9.13%

NC(=O)CSc1nc(-c2ccc(F)cc2)cc(-c2ccco2)n1
inactive: NCI-H23 lung 98.7% | NCI-H322M lung 99.9% | HOP-62 NSCLC 108% | NCI-H460 lung 110% | HOP-92 NSCLC 101% | NCI-H522 lung 94.5% | A549/ATCC NSCLC 104% | 786-0 renal 105% | COLO 205 colon 111% | DU-145 prostate 111% | K-562 leukemia 103% | MALME-3M melanoma 110% | MDA-MB-231 breast 98.3% | RXF 393 renal 118% | SF-268 CNS 104% | SF-295 CNS 102% | SF-539 CNS 110% | UACC-257 melanoma 109% | M14 melanoma 98% | HCT-15 colon 107%

— PubChem BioAssay (NCI)
